PABP polyA inh: PABP poly(A) RNA binding inhibitors, primary screen, biochemical, fluorescence polarization, uHTS. AID 2014, 2009. 290,000 tested, 1% active. Polyadenylate-binding protein 1 (Homo sapiens), P11940. inhibition, % at 35 µM;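 note: calls also rest on retests at 20 µM and on dose response follow-up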
Target sequence (P11940 whole entry, looked up): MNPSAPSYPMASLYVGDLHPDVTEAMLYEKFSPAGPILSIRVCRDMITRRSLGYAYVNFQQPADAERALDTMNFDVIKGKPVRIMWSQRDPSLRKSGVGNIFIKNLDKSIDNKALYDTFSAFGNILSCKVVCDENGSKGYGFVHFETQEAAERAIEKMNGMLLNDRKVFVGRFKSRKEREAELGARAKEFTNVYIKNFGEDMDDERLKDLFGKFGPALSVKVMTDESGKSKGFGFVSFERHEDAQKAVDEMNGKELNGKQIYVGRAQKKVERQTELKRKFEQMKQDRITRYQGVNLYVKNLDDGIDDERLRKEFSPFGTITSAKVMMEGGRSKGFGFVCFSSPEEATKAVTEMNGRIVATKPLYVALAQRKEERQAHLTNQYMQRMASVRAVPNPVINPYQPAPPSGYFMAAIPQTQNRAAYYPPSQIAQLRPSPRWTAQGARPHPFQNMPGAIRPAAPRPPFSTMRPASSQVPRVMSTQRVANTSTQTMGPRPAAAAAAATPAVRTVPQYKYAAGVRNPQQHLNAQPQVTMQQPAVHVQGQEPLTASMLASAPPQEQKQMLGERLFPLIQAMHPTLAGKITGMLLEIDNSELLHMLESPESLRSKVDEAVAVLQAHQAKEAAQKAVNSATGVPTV
MLLE-PAM2 inh: inhibitors of PABP1 MLLE–PAM2 peptide binding, primary screen, biochemical, fluorescence polarization, FITC-PAM2, GST-MLLE; Polyadenylate-binding protein 1 (Homo sapiens), P11940; inhibition, % at 20 µM; 360,000 tested, 0.36% active; in the data active = inhibition above about 35%, passing the limit was not always enough
PERK inh: block of dimerizer-induced PERK translation repression, primary screen, PERK inhibitor project, CHO PERK-DD cells, SEAP luminescence, HTS; Eukaryotic translation initiation factor 2-alpha kinase 3 (Homo sapiens), Q9NZJ5; CHO PERK-DD fusion, SEAP luminescence translation reporter; inhibition, % at 5.6 µM; 220,000 tested, 0.17% active; AID 1416, 2008;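 active = inhibition above the mean inhibition of all tested compounds plus 3 SD, set separately per screening campaign, cut at about 2.9% in these data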;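 note: PERK kinase domain activated by AP20187 dimerizer at 100 nM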
eIF4E 4G PPI: eIF4E–eIF4G protein interaction inhibitors, primary screen, biochemical, uHTS, TR-FRET, eIF4GI fragment | Eukaryotic translation initiation factor 4E (Mus musculus) + Eukaryotic translation … | TR-FRET eIF4E-eIF4GI(517-606) binding, 2 h | inhibition, % at 21.7 µM | 220,000 tested, 0.37% active;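 active = inhibition above about 30%, limit read from the data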
eIF4H FP inh: human eIF4H binding inhibitors, primary screen, translation initiation inhibitor project, biochemical, uHTS, fluorescence polarization | Eukaryotic translation initiation factor 4H (Homo sapiens), Q15056 | inhibition, % at 35 µM | 290,000 tested, 0.94% active | eIF4H fluorescence polarization binding assay;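 note: calls also rest on retests at 20 µM and on dose response follow-up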
PfM18AAP inh-1: PfM18AAP inhibitors, malaria aminopeptidase, primary screen, biochemical, QFRET, recombinant enzyme; M18 aspartyl aminopeptidase (Plasmodium falciparum 3D7); H-Glu-NHMec fluorogenic cleavage; inhibition, % at 7.35 µM; 290,000 tested, 1.2% active; AID 1822, 2009;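 active = inhibition above the campaign mean inhibition over all tested compounds plus 3 SD, cut at about 28% in these data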
PfM18AAP inh-2: PfM18AAP inhibitors, malaria aminopeptidase, confirmation, biochemical, QFRET, recombinant enzyme, triplicate | H-Glu-NHMec fluorogenic cleavage | shares compounds with PfM18AAP inh-1 | inhibition, % at 7.35 µM | 2,400 tested, 28% active;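 active = mean inhibition over replicate wells above the hit cutoff set for the earlier primary screen, cut at about 29% in these data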
CTSL1 confirm: cathepsin L1 inhibitors, retest, confirmation, counter-screen for PFM18AAP inhibitor project, biochemical, QFRET, triplicate; 2,400 tested, under 10 active; inhibition, % at 5.96 µM; purified cathepsin L1, Z-Leu-Arg-MCA fluorescence; AID 2178, 2009; shares compounds with PfM18AAP inh-1;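 active = average inhibition across replicates above the hit cutoff set in the earlier primary screen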
Large screens that a line does not name were inactive (follow-up assays come after a bar, where shown); [ ] = dose if it differs, or a comment. Only some compounds are listed: those with a hit (about 2.4% of all), similar ones and a draw of the others. Unless noted, the rule behind the calls is not given here.

COC(=O)c1cc(OC)c(OC)cc1NC(=O)c1ccccc1C	none
Cc1ccc(Cn2c(SCCN3CCCCC3)nc3c2c(=O)[nH]c(=O)n3C)cc1	PfM18AAP inh-1 38 | PfM18AAP inh-2 inactive | CTSL1 confirm inactive
Cc1c(OCC(=O)NCC(O)c2ccccc2)ccc2c3c(c(=O)oc12)CCCC3 (centres undefined)	none (no result: PERK inh, eIF4E 4G PPI)
O=C(c1ccc([N+](=O)[O-])cc1)N(Cc1ccccc1)c1ccccn1	none
O=C(CN1CCN(S(=O)(=O)c2ccc(Br)cc2)CC1)c1ccc(O)c(O)c1	PfM18AAP inh-1 72 (no result: PERK inh, eIF4E 4G PPI) | PfM18AAP inh-2 40 | CTSL1 confirm inactive
Cc1cc(C)c2nc(NNC(=O)c3ccc(S(=O)(=O)N4CCCC(C)C4)cc3)sc2c1 (centres undefined)	PfM18AAP inh-1 38.9 | PfM18AAP inh-2 inactive | CTSL1 confirm inactive
Cc1nc(C)c(C(=O)NNC(=O)Nc2ccc(Cl)cc2)s1	PfM18AAP inh-1 54.9 | PfM18AAP inh-2 inactive | CTSL1 confirm inactive
Cc1ccc(S(=O)(=O)Nc2ccc(O)c3ncccc23)cc1	PfM18AAP inh-1 40 | PfM18AAP inh-2 inactive | CTSL1 confirm inactive
O=c1cc(CN2CCN(c3ccccc3O)CC2)nc2sccn12	PfM18AAP inh-1 35 | PfM18AAP inh-2 inactive | CTSL1 confirm inactive
O=C(NNc1cccc([N+](=O)[O-])c1)/C(=C\c1cccnc1)NC(=O)c1ccccc1	PfM18AAP inh-1 46 | PfM18AAP inh-2 inactive | CTSL1 confirm inactive
COc1ccc(-c2nc(NC(=O)c3n[nH]c(=O)c4ccccc34)sc2C)cc1	none
Cc1ccc(N2CC(C(=O)N/N=C/c3c(F)cccc3Cl)CC2=O)cc1 (centres undefined)	none (no result: PERK inh, eIF4E 4G PPI)
CC1(C)CC(=O)c2c(oc3cc(O)c(O)cc23)C1	PfM18AAP inh-1 83.0 | PfM18AAP inh-2 73.2 | CTSL1 confirm inactive
Cc1cc(NS(=O)(=O)c2ccccc2)cc(Cl)c1O	PfM18AAP inh-1 67.0 | PfM18AAP inh-2 inactive | CTSL1 confirm inactive
O=C(N/N=C/c1ccc(O)c(O)c1O)/C(=C/c1ccc([N+](=O)[O-])cc1)NC(=O)c1ccccc1	PABP polyA inh 59, eIF4H FP inh 105, PfM18AAP inh-1 54 | PfM18AAP inh-2 34 | CTSL1 confirm inactive
O=S(=O)(NC1CC2CCC1C2)c1ccc(Br)cc1 (centres undefined)	none (no result: PERK inh, eIF4E 4G PPI)
COc1cc(OC)c(C2CC(=O)N3CN(c4ccccc4)CSC3=C2C#N)cc1OC (centres undefined)	PfM18AAP inh-1 38.7 | PfM18AAP inh-2 inactive | CTSL1 confirm inactive
O=C(NCCc1ccccc1)c1ccc2c(c1)N(Cc1ccccc1)C(=O)CS2=O (centres undefined)	none
Cc1ccc(C(=S)N2CCN(Cc3ccccc3)CC2)s1	PfM18AAP inh-1 35 | PfM18AAP inh-2 inactive | CTSL1 confirm inactive
O=c1[nH]cnc2[nH]ncc12	PfM18AAP inh-1 49 | PfM18AAP inh-2 inactive | CTSL1 confirm inactive
CCCCc1c(C)nc2cc(-c3ccco3)[nH]n2c1=O	none
Cc1cccc(N(C(=O)CNC(=O)c2ccco2)C(C(=O)NC2CCCC2)c2cccnc2)c1C (centres undefined)	none (no result: PERK inh, eIF4E 4G PPI)
O=C(NC1CCCCC1)C(c1cccnc1)N(C(=O)c1csnn1)c1ccc(F)cc1 (centres undefined)	none (no result: PERK inh, eIF4E 4G PPI)
CCCc1nnc(NC(=O)CSc2ncn[nH]2)s1	PfM18AAP inh-1 40 | PfM18AAP inh-2 44 | CTSL1 confirm inactive
O=C(Nn1cnnc1)C(Sc1ccccc1)c1ccccc1 (centres undefined)	PfM18AAP inh-1 48 | PfM18AAP inh-2 34 | CTSL1 confirm inactive
CN1/C(=C\C(=O)c2cccs2)C(C)(C)c2ccccc21	none
Cc1cc(O)ccc1Nc1cc(-c2cccc(N(C)C)c2)ncn1	none (no result: PABP polyA inh, PERK inh, eIF4E 4G PPI, eIF4H FP inh, PfM18AAP inh-1)
O=C(O)c1cc(Br)ccc1NN=C1CCCCC1	none
OC(CNCc1ccccc1C(F)(F)F)C(F)(F)F (centres undefined)	none
Cc1cccc2sc(NNC(=O)c3ccc(S(=O)(=O)N4CC(C)CC(C)C4)cc3)nc12 (centres undefined)	PfM18AAP inh-1 32.0 | PfM18AAP inh-2 inactive | CTSL1 confirm inactive
COCCN=c1scc(-c2ccco2)n1/N=C/c1ccc(O)c(O)c1O	PABP polyA inh 4.6, eIF4E 4G PPI 45, eIF4H FP inh inconclusive, PfM18AAP inh-1 36 | PfM18AAP inh-2 inactive | CTSL1 confirm inactive
CC(C)c1ccc2c(c1)C(c1ccc(N3CCOCC3)cc1)=NNC(c1cccs1)=N2	none
COc1ccc(S(=O)(=O)Nc2ccc(O)c(Sc3ncn[nH]3)c2)cc1	PfM18AAP inh-1 54 | PfM18AAP inh-2 40 | CTSL1 confirm inactive
COc1cc(OC)cc(C(=O)NCC(=O)N2CCN(c3ccc(O)cc3)CC2)c1	PfM18AAP inh-1 35.6 (no result: PERK inh, eIF4E 4G PPI) | PfM18AAP inh-2 inactive | CTSL1 confirm inactive
Cc1ccc(S(=O)(=O)N2C(=O)CCC2C(=O)Nn2cnnc2)cc1 (centres undefined)	PfM18AAP inh-1 66.2 | PfM18AAP inh-2 32.3 | CTSL1 confirm inactive
CCOc1ccccc1NC(=S)NC(=O)C1CCCCC1	none (no result: PERK inh, eIF4E 4G PPI)
CC1(C)Cc2c(c(N3CCOCC3)nc3sc4c(NN)ncnc4c23)CS1	PfM18AAP inh-1 32.8 | PfM18AAP inh-2 inactive | CTSL1 confirm inactive
O=C(N/C(=C/c1ccco1)C(=O)N1CCCCCC1)c1ccccc1	none (no result: PERK inh, eIF4E 4G PPI)
CCCCc1nc(SCC(=O)Nc2nnc(CCCC)s2)n[nH]1	none
Cc1cc(CSc2ccccc2)ccc1NC(=O)c1ccc(Cl)c([N+](=O)[O-])c1	none
O=C(c1[nH]c(C(F)(F)F)nc1-c1ccccc1)N1CCN(c2c(Cl)cncc2Cl)CC1	none (no result: PABP polyA inh, PERK inh, eIF4E 4G PPI, eIF4H FP inh, PfM18AAP inh-1)
O=C(Nc1ccc(Cl)cc1)Nn1cnnc1	PfM18AAP inh-1 67.7 (no result: PERK inh, eIF4E 4G PPI) | PfM18AAP inh-2 57.2 | CTSL1 confirm inactive
O=C(C1CC1)N1CCN(c2ccc(O)cc2)CC1	PfM18AAP inh-1 43.1 (no result: PERK inh, eIF4E 4G PPI) | PfM18AAP inh-2 inactive | CTSL1 confirm inactive
COc1ccc(N=Cc2c(O)n(-c3ccc(OC)cc3)c(=O)c3ccccc23)cc1	none
COc1ccccc1CNC(=O)COC(=O)c1ccc2c(=O)n3c(nc2c1)CCCCC3	none (no result: PABP polyA inh, PERK inh, eIF4E 4G PPI, eIF4H FP inh, PfM18AAP inh-1)
O=C1c2ccccc2CC1Sc1nnc(-c2ccncc2)o1 (centres undefined)	PABP polyA inh 71.5, eIF4H FP inh 4.2, PfM18AAP inh-1 46.1 | PfM18AAP inh-2 inactive | CTSL1 confirm inactive
O=C(NNC(=S)Nc1ccc(Cl)cc1Cl)c1ccc(N2CCOCC2)c([N+](=O)[O-])c1	none
COc1ccc(-c2csc(NC(=O)CSc3ncn[nH]3)n2)cc1OC	PfM18AAP inh-1 66 | PfM18AAP inh-2 49 | CTSL1 confirm inactive
